Screening results (PubChem BioAssay)
Rows were chosen to be rich in hits. Some 14% of all compounds tested hit in one or more screens of this group.
Giardia FBPA inh: inhibitors of Giardia lamblia fructose-1,6-bisphosphate aldolase; Potency, µM (series often up to 59.6 µM), inactives show top-dose activity, negative = inhibition, usual class: inhibitors; A8B2U2; 290,000 tested, 0.71% active; purified Giardia FBPA; note: potency is the fitted concentration of half-maximal effect; nearly all actives have a fitted effect of over 55% in size
Target sequence (A8B2U2 whole entry, looked up): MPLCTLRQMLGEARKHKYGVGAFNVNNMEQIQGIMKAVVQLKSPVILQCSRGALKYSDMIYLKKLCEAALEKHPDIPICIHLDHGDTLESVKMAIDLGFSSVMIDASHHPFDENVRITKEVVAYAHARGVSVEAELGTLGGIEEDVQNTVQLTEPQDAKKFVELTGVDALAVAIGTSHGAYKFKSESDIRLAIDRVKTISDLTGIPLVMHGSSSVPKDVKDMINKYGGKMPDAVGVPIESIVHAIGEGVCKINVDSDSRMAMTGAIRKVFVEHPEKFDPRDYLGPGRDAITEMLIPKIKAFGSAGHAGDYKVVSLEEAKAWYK
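40 nM FBPA preincubated 10 min at RT with compound (up to 57.5 uM final), then substrate plus GAPDH/TPI/NAD/arsenate coupling and diaphorase/resazurin added. Fluorescence read after 20 min at RT, 525/598 nm.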
Sm TGR block: S. mansoni TGR enzyme inhibition; Q962Y6; purified TGR, DTNB reduction, TNB absorbance 405 nm; Potency, µM (doses to about 114 µM), without a hit: at the highest dose activity change, negative = inhibition, actives largely listed as inhibitors; 360,000 tested, 3% active; AID 485364; note: potency is the fitted concentration of half-maximal effect; nearly all actives have a fitted effect of over 60% in size
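First, TGR (20 nM dispensed) and NADPH were mixed with compound. Second, a 15 min room-temperature incubation followed. Third, further NADPH and then DTNB were added to start the reaction. Finally, TNB absorbance was monitored kinetically.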
HCMV inh: blocks human cytomegalovirus replication; AID 1259415; 410,000 tested, 4.5% active; activity change, negative = inhibition, % at 57.5 µM; HFF cells, HCMV-luciferase reporter, 72 h; active compounds read low; in the data active = activity change below about -60%; inconclusive = no clear call, values can overlap the other calls; inactive = above about -39%
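Steps: HFFs plated, 16 h 37C; compounds added; HCMV-luciferase added to MOI 1 PFU/cell; 72 h 37C; OneGlo reagent, 5 min room temperature; luminescence read, normalized to controls.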
Pf growth 96h: P. falciparum growth inhibition at 96 hour, primary screen for plastid delayed-death inhibitors; P. falciparum luciferase reporter growth, 96 h; 320,000 tested, 6.9% active; Potency, µM (titrated, usually from 28.7 µM), inactives show top-dose activity change, negative = inhibition, hits mostly inhibitors; note: potency is the fitted concentration of half-maximal effect
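Two parasite generations (96 h, 37 C, 5% CO2) of compound exposure in infected erythrocytes (0.05% parasitemia, 2% hematocrit). Luciferase-reporter P. falciparum; decreased luminescence indicates inhibited growth, aimed at apicoplast-acting delayed death.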
Pf growth 48h: inhibits P. falciparum growth in the first generation, 48 h. 310,000 tested, 5.9% active. AID 504832. P. falciparum luciferase growth in erythrocytes, 48 h. Potency, µM (top dose mostly 28.7 µM), without a hit: top-dose activity change, negative = inhibition, most hits filed as inhibitors; note: potency is the fitted concentration of half-maximal effect
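First compound was added to culture medium, then infected red cells at 0.1% parasitemia and 2% hematocrit (final). After incubation at 37 C under 5% CO2, luciferase detection reagent was dispensed and light output recorded.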
The depositor's hits bear a star; ? = inconclusive; · = not tested or not shown; + = active, no number; [ ] = another dose, or the depositor's remark. Unless noted, calls come from the whole dose curve; as a rule, active = well fitted curve in the direction sought with a large enough effect; inconclusive = small, poorly fitted or top-dose-only effect, or another doubt; inactive = no such curve, though single readings can be large; an effect the other way counts as inactive or inconclusive. % is set by controls: 0 for no effect and ±100 for the full control effect.

SMILES	Giardia FBPA inh	Sm TGR block	HCMV inh	Pf growth 96h	Pf growth 48h
Oc1ccccc1Nc1nc(NCC2CCCO2)c2ccccc2n1 (centres undefined)	-11%	-1%	-12	?	2.3µM*
O=C(CN1CCC(n2nnc3cc(C(F)(F)F)ccc32)CC1)Nc1ccc2c(c1)CCC2	-4%	-28%	28	?	·
COc1ccc(S(=O)(=O)NN(C)C)cc1N(C)S(=O)(=O)c1ccc(Cl)cc1	7%	5%	-64*	0%	12%
COc1ccc(-c2noc(CSc3nnc(-c4ccncc4)n3-c3ccccc3)n2)cc1	·	1%	?	·	·
CCOC(=O)c1cc2c(=Cc3ccc(N(C)C)cc3)c3ccccc3n2[n+]1C	·	·	-88*	·	·
COC(=O)c1c(NC(=O)C2c3ccccc3Oc3ccccc32)sc2c1CCC(C(C)(C)C)C2 (centres undefined)	·	0%	9	·	·
OCc1cccc(Nc2ncnc3sc4c(c23)CCCCC4)c1	3%	-2%	-9	-20%	12%
COC(=O)[C@@]1(Cc2ccc(F)cc2)[C@H]2c3cc(C(=O)N(C)C)n(Cc4cc(F)c(F)c(F)c4)c3C[C@H]2CN1C(=O)c1ccccc1	5%	·	·	·	·
Cc1noc(C)c1CSCC(=O)Nc1cc(Cl)ccc1N1CCCCC1	·	-2%	-25	6.6µM*	?
O=C(CN(CC(=O)NCc1ccccc1)CC(=O)NCc1ccccc1)NCc1ccccc1	·	·	-3	·	·
COc1ccc(S(=O)(=O)N2c3ccccc3OCC2C)cc1 (centres undefined)	-7%	2%	-66*	?	?
Cc1cc(C)c(NC(=O)CNC(=O)[C@@H]2CCCN2C(=O)c2cccs2)c(C)c1	·	1%	-6	-27%	-27%
Nc1nnnn1/N=C/c1ccccn1	?	-11%	-22	6.6µM*	27%
CCCCn1c(=O)[nH]c2nc3cc(NC(C)=O)ccc3nc2c1=O	-30%	-1%	-10	2%	15µM*
O=C(O)c1ccc(-c2cccc(-c3nn4c(=O)cc(N5CCNCC5)nc4s3)c2)cc1	·	·	4	·	·
Cc1ccccc1-c1cnc(C(O)c2ccc(Cl)c(F)c2)[nH]1 (centres undefined)	·	·	5	·	·
NC(N)=NN=C(/C=C/c1ccc([N+](=O)[O-])o1)/C=C/c1ccc([N+](=O)[O-])o1	·	·	·	3µM*	2.4µM*
CC(=O)Nc1nc(C)c(-c2csc(Nc3cccc([N+](=O)[O-])c3)n2)s1	-14%	-17%	-9	0.83µM*	·
Cc1cc(C)cc(N(CC(=O)NCc2ccccc2)C(=O)CCC(=O)Nc2ccccn2)c1	4%	-8%	9	5%	2.1µM*
CCCCNC(=O)C1(C)CCCCN1C(=O)c1ccc(OC)c(C(F)(F)F)c1 (centres undefined)	·	·	6	·	·
Cc1ccc(C)c(S(=O)(=O)N2CCN(C(=O)CSC(=S)N3CCCC3)CC2)c1	·	0%	-33	?	-20%
C/C(CCC(=O)OC[C@@H]1O[C@H](C#Cc2ccccc2)C=C[C@@H]1Oc1ccc(C)cc1)=N/O[C@@H](C)c1cn([C@H]2COC[C@H]2O)nn1	-1%[12.9 µM]	·	·	·	·
O=C(CN1CCN(Cc2ccccc2)CC1)N/N=C/c1ccc(Br)s1	7%	-25%	-107*	-3%	-8%
CC(=O)Nc1ccc(S(=O)(=O)Nc2ccc(NC(=O)c3ccco3)cc2)cc1	13%	-11%	-11	·	-4%
CCCn1c(C)nc2c(NCC3CCCN3CC)nc(C)nc21 (centres undefined)	0%	·	·	·	·
SMILES	Giardia FBPA inh	Sm TGR block	HCMV inh	Pf growth 96h	Pf growth 48h
CCOC(=O)C(NC(=O)CC)(Nc1sc(C)c(CC)c1C#N)C(F)(F)F (centres undefined)	0%	50µM*	?	5%	-6%
CCN(CC)c1ccc2cc(C(=O)c3cccs3)c(=O)oc2c1	·	·	-30	·	·
Cc1n[nH]c(C)c1Cc1c(F)cccc1Cl	-8%	4%	-39	15%	-3%
COc1ccc(Cn2nnc3c(=O)[nH]c(C4CCCN(C(=O)c5ccccc5)C4)nc32)cc1 (centres undefined)	0%	-1%	30	12µM*	?
O=C(O)CC12CC3CC(C1)CC(n1ncc(NCC4CCCO4)c(Cl)c1=O)(C3)C2 (centres undefined)	-4%	40µM*	28	9%	2%
COc1ccc(CC(N)c2csc(Nc3cc(NCc4ccco4)ncn3)n2)cc1 (centres undefined)	·	·	-27	·	·
CN(Cc1ccccc1)C(=O)Nc1c(Cl)cccc1Cl	·	·	79	·	·
CCOC(=O)/C=C/C(=O)OCC(=O)Nc1c(Cl)cccc1Cl	4%	20µM*	-27	-29%	13µM*
COc1ccc(N(CC(=O)N2CCN(c3ccc(F)cc3)CC2)S(=O)(=O)c2c(C)nn(C)c2C)cc1	·	-8%	-17	·	·
COc1cc(C(=O)Nc2ccc(C#N)cc2)c([N+](=O)[O-])cc1OC	-10%	-2%	-21	10µM*	8%
CCC(=O)C1=C(c2cccc([N+](=O)[O-])c2)N(C(=O)CC)n2c(nnc2-c2ccccc2)S1	·	-2%	-35	·	·
CCOc1ccc(CCNC(=O)CCc2nnc3ccc(N4CCCCC4)nn23)cc1OCC	9%	7%	-3	5.2µM*	?
CC(C)[C@H](NC(=O)c1ccccc1)C(=O)Nc1cccc(S(=O)(=O)N2CCOCC2)c1	·	-13%	+	?	?
O=C(/C=C/c1ccccc1)N(Cc1ccc(Cl)cc1)C1CCS(=O)(=O)C1 (centres undefined)	-1%	0%	4	?	?
CC(C)(C)CN1CCC(n2nccc2NC(=O)c2ccccc2Cl)CC1	-10%	-22%	17	-13%	-19%
COc1ccc(N(C(=O)/C=C\C(=O)Nc2ccc(C)cc2)C(C(=O)NCc2ccco2)c2ccc(C)cc2)cc1 (centres undefined)	·	45µM*	-30	·	·
CCN(c1ccccc1)S(=O)(=O)c1ccc(Cl)c(NC(=O)CSc2n[nH]c(N)n2)c1	11%	-2%	-67*	-11%	-10%
COc1cc(C(=O)NCCC(=O)NC2CCCCC2)cc(OC)c1OC	·	2%	0	9.3µM*	-1%
Cc1ccc(C(=O)c2c(C)oc3c2C(=O)C(=O)c2ccccc2-3)cc1	0.63µM*	?	·	?	?
COc1ccc(C)cc1NC(=O)CC1NCCNC1=O (centres undefined)	·	1%	1	·	·
CCc1cccc(CC)c1N(COC)C(=O)Cn1c(CC)nc2ccccc21	·	-4%	-38	·	·
O=C1N(c2ccccc2C(F)(F)F)O[C@@]1(c1ccccc1)C1CCCCC1	·	6%	15	?	1.5µM*
CCC(C)Sc1cccc(-c2nc3ccc(C)cn3c2NC2CCCCC2)c1 (centres undefined)	·	-1%	?	13µM*	8.3µM*
O=C(Nc1ncccn1)c1ccc([N+](=O)[O-])cc1[N+](=O)[O-]	·	·	-16	·	·
COc1ccc(-c2cc(C(F)F)n3ncc(C(=O)Nc4ccc(C(=O)N5CCOCC5)cc4)c3n2)cc1	2%	·	-68*	44%	?
CCCOC(=O)C1=C(C)NC2=C(C(=O)CCC2)C1c1cccs1 (centres undefined)	0%	0%	16	?	-13%
CN(C(=O)c1ccc(Br)o1)C1(C)CCS(=O)(=O)C1 (centres undefined)	·	-2%	19	?	35%
